D1 ag – Allosteric Agonists of the Human D1 Dopamine Receptor: qHTS | D(1A) dopamine receptor (Homo sapiens), P21728 | HEK293 T-REx D1 cells, calcium flux, agonist mode | activation, % at 2 µM | 1% of 360,000 active; in the data active = activation above about 30%
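Inducible HEK293 T-REx D1 cells, force-coupled to calcium signalling, were plated at 4000 cells/well with tetracycline and held overnight at 30 C. After no-wash calcium dye loading, compound-evoked calcium rise over 180 s flagged agonists.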
D3 ag – qHTS of D3 Dopamine Receptor Agonist: qHTS; D3R DiscoveRx beta-arrestin cells, luminescence, 90 min; D(3) dopamine receptor (Homo sapiens), P35462; AID 652048, 2013; max activation, %; 0.58% of 410,000 active; in the data active = max activation above about 30%
Target sequence (P35462 whole entry, looked up): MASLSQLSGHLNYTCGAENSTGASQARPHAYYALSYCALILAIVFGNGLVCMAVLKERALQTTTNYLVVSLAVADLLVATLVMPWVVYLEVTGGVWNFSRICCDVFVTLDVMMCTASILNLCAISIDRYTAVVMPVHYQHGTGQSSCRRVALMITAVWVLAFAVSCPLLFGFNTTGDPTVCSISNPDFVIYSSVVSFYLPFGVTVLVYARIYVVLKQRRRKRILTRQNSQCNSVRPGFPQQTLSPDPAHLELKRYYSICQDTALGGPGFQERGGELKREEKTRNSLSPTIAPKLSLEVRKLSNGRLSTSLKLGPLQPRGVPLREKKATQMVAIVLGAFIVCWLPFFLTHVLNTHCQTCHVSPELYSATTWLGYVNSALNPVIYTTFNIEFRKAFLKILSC
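Cells at 1500/well, incubated overnight, then treated with pinned compounds (dopamine as control) for 90 min at 37 degrees C. DiscoveRx reagent added for 30 - 60 minutes at room temperature; luminescence read.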
D1 antagonist – Antagonist of Human D 1 Dopamine Receptor: qHTS | D(1A) dopamine receptor (Homo sapiens), P21728 | activity change, negative = inhibition, % at 10 µM | HEK293 TREx D1 cells, calcium flux, dopamine EC80; stronger effect = lower value | 3.2% of 360,000 active; in the data active = activity change below about -30%
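HEK293 T-REx cells expressing inducible, force-coupled D1 receptor; no-wash Ca dye, 30–90 min RT. Cmpd → 180 s read at 1 Hz → EC80 DA → 180 s read.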
Chronic BCR inh – qHTS Assay to Find Inhibitors of Chronic Active B-Cell Receptor Signaling. ABC-DLBCL IkBa-CBG/CBR reporter, luminescence ratio, 4 h. Potency, µM (doses to about 46.1 µM), hits mostly inhibitors. 0.05% of 340,000 active; active = well fitted inhibition curve with a large enough effect in the signal ratio, with a control signal flat, not every such curve was filed as active; inconclusive = small, poorly fitted or top-dose-only effect, or effect the other way, or a change in a side signal; the % refers to the signal ratio
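Compounds up to 46 uM were incubated four hours with TMD8 cells whose green CBG68 luciferase is fused to IkappaBalpha; red CBR luminescence normalised the signal, and concentration-effect curves were fitted to fusion, red and ratio data.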
DRD3 antagonist – qHTS of D3 Dopamine Receptor Antagonist: qHTS; D(3) dopamine receptor (Homo sapiens), P35462; D3R cells, DiscoveRx beta-arrestin luminescence, antagonist mode; stronger effect = lower value; max response, negative = inhibition, %; 2.5% of 360,000 active; in the data active = max response below about -50%; inconclusive = no clear call, values can overlap the other calls
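Cells plated overnight at 1500 cells/well, then exposed to library compounds with dopamine controls for 90 minutes at 37 degrees C. DiscoveRx reagent added for 30–60 minutes at room temperature; luminescence read, quantitative HTS format.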
D1 PAM – Potentiators of Human D1 Dopamine Receptor: qHTS | HEK293 TREx D1 cells, calcium flux, dopamine EC20 potentiation | 0.036% of 360,000 active | potentiation, % at 10 µM | D(1A) dopamine receptor (Homo sapiens), P21728 | AID 504651, 2011; in the data active = potentiation above about 30%
Numbers stand for hits; ! = repeats disagree. Sampled rows, rich in hits. Any-hit rate of the full collection: about 6%.

Cn1c(C(=O)NCCCN2CCN(c3ccccc3F)CC2)cc2c(=O)n(C)c3ccccc3c21 was read as D1 ag inactive, D3 ag inactive, D1 antagonist inactive, Chronic BCR inh inactive and DRD3 antagonist -73.
For O=c1c2ccccc2nc(SCCN2CCCCC2)n1CCc1ccccc1 the results were D1 ag inactive, D3 ag inactive, D1 antagonist inactive, Chronic BCR inh inconclusive, DRD3 antagonist -56 and D1 PAM inactive.
COc1ccc(-n2cnc3cc(NS(=O)(=O)c4ccc(C)cc4)ccc32)cc1 was read as D1 ag inactive, D1 antagonist inactive, Chronic BCR inh inconclusive and D1 PAM inactive.
For O=C(NC(c1ccc(F)cc1)c1ccc2ccccc2n1)C1CCN(Cc2ccc3ccccc3n2)CC1 (configuration not stated) the results were D3 ag inactive and DRD3 antagonist -53.0.
For O=C1c2ccccc2S(=O)(=O)N1CC1CC(c2ccccc2)=NO1 (configuration not stated) the results were D1 ag inactive, D3 ag inactive, D1 antagonist -34, Chronic BCR inh inactive, DRD3 antagonist inactive and D1 PAM inactive.
For Cc1ccc(C)c(OCC(=O)OCc2csc(CC(=O)Nc3ccccc3C)n2)c1 the results were D3 ag inactive and DRD3 antagonist inactive.
`CC(O)CNCCCOc1cccc(C(F)(F)F)c1` (configuration not stated) gave D1 ag inactive, D3 ag inactive, D1 antagonist inactive, Chronic BCR inh inactive, DRD3 antagonist -71 and D1 PAM inactive.
Screening CCOC(=O)c1cn(CC(=O)Nc2ccccc2C(=O)OCC)nn1 returned D1 ag inactive, D3 ag inactive, D1 antagonist inactive, Chronic BCR inh inactive, DRD3 antagonist -71.6 and D1 PAM inactive.
COCCCn1c(=N)c(C(=O)NC2CCCC2)cc2c(=O)n3cc(C)ccc3nc21 was read as D1 ag 85.6, D3 ag inactive, D1 antagonist inactive and D1 PAM inactive.
Screening COc1cc(C)ccc1OCCOCCOc1ccccc1[N+](=O)[O-] returned D1 ag inactive, D3 ag inactive, D1 antagonist inactive, Chronic BCR inh inconclusive, DRD3 antagonist inactive and D1 PAM inactive.
For Cc1cc(C)c(C#N)c(SCCN2CCOCC2)n1 the results were D1 ag inactive, D3 ag inactive, D1 antagonist -31, Chronic BCR inh inactive, DRD3 antagonist inactive and D1 PAM inactive.
CC(=O)/C(=N\Nc1ccccc1Cl)Sc1nnc(-c2ccccc2)n1-c1ccccc1 was read as D1 ag inactive, D3 ag inactive, D1 antagonist inactive, Chronic BCR inh inactive, DRD3 antagonist inactive and D1 PAM inactive.
For NS(=O)(=O)c1ccc(CCNC(=O)CSc2nc3c(sc(=S)n3-c3ccccc3)c(=O)[nH]2)cc1 the results were D3 ag inactive and DRD3 antagonist inactive.
Screening CCOC(=O)C(C(=O)N(C)C)c1ncc(C(F)(F)F)cc1Cl (configuration not stated) returned D1 ag inactive, D3 ag inactive, D1 antagonist -45.6, Chronic BCR inh inactive, DRD3 antagonist inconclusive and D1 PAM inactive.
For COC(=O)c1cc(C)nc2c1c(=O)nc(SCc1ccccc1C)n2C1CC1 the results were D1 ag inactive, D3 ag inactive, D1 antagonist inactive and D1 PAM inactive.
`COc1ccc2cc(C(=O)C3CCCN(Cc4cnc(N5CCOCC5)s4)C3)ccc2c1` (configuration not stated) gave D1 ag inactive, D3 ag inactive, D1 antagonist inactive, Chronic BCR inh inconclusive, DRD3 antagonist inactive and D1 PAM inactive.
`Cc1ccc(CNC(=O)Cc2ccc(NC(=O)N3CCSc4ncccc43)cc2)cc1` gave D1 ag inactive, D3 ag inactive, D1 antagonist inactive and D1 PAM inactive.
COCc1cc(C)nc2c1C(=O)NC(c1ccc(C)cc1)N2Cc1ccccc1 (configuration not stated) was read as D1 ag inactive, D3 ag inactive, D1 antagonist inactive, Chronic BCR inh inactive and D1 PAM inactive.
`CC(=O)Nc1nonc1-c1nnc(SCC(=O)Nc2cccc(C)c2C)n1-c1ccccc1` gave D1 ag inactive, D3 ag inactive, D1 antagonist inactive and D1 PAM inactive.
Cc1ccc(Cn2cccc2C2=NC(C)CO2)cc1 (configuration not stated) was read as D1 ag inactive, D3 ag inactive, D1 antagonist inactive, Chronic BCR inh inactive, DRD3 antagonist inactive and D1 PAM inactive.
C/C=C(\C)CN1CCN(c2cccc(C)c2C)CC1 was read as D1 ag inactive, D3 ag inactive, D1 antagonist inactive, Chronic BCR inh inactive, DRD3 antagonist -88 and D1 PAM inactive.
CN(C(=O)c1ccc(NC(=O)Cc2ccc(NC(=O)C3CCN(C(=O)c4ccccc4)CC3)cc2)cc1)C1CC1 was read as D1 ag inactive, D3 ag inactive, Chronic BCR inh inactive, DRD3 antagonist -98.6 and D1 PAM inactive.
COC(=O)c1[nH]c2ccc(C)cc2c1NC(=O)c1ccccc1[N+](=O)[O-] was read as D1 ag inactive, D3 ag inactive, D1 antagonist -36, Chronic BCR inh inactive, DRD3 antagonist inactive and D1 PAM inactive.
`Cc1ccc(NC(=O)c2ccc(NC(=O)N3CCSc4ncccc43)cc2)cc1Cl` gave D1 ag inactive, D3 ag inactive, D1 antagonist inactive and D1 PAM inactive.
`COC(=O)c1ccccc1NC(=O)c1ccccc1OC` gave D1 ag inactive, D3 ag inactive, D1 antagonist inactive, Chronic BCR inh inactive, DRD3 antagonist inactive and D1 PAM inactive.
For Oc1cccc2ccc(/C=C/c3ccccc3Cl)nc12 the results were D1 ag inactive, D3 ag inactive, D1 antagonist inactive, Chronic BCR inh inconclusive, DRD3 antagonist -175.9 and D1 PAM inactive.
COc1ccc([N+](=O)[O-])cc1NC(=O)Cc1ccccc1Cl was read as D1 ag inactive, D3 ag inactive, D1 antagonist inactive, Chronic BCR inh inactive, DRD3 antagonist inactive and D1 PAM inactive.
